Assay outcomes as filed in PubChem.
In the library only some 13% were active in any assay of this set; here they are far more common.
Shiga toxin inh: A qHTS for Small Molecule Inhibitors of Shiga Toxin; Vero cells, Shiga toxin protein synthesis inhibition reporter; inhibition, % at 38.7 µM; 290,000 compounds, 9.2% hits; in the data active = inhibition mostly above about 28%, no sharp cut-off; inactive = mostly below about 43%; note: 0% is about no effect
FMDV inh: High Throughput Screening for Foot and Mouth Disease Virus Antivirals | FMDV antiviral cell-based qHTS | Potency, µM (titrated, usually from 57.9 µM), for the others: top-dose activity change, negative = inhibition, most hits filed as inhibitors | 410,000 compounds, 1.2% hits | AID 1159524, 2015; calls by dose curve; tested in HEK293T cells; note: read-out not given here; potency is the fitted concentration of half-maximal effect; % is set by controls: 0 for no effect and ±100 for the full control effect; nearly all actives have a fitted effect of over 45% in size
HCV inhibitor: qHTS Assay for Inhibitors of Hepatitis C Virus (HCV). Huh7.5.1 HCVcc-Cre infection, luciferase reporter, 44 h. Potency, µM (highest dose often 41.8 µM), inactives show top-dose activity change, negative = inhibition, hits mostly inhibitors. 340,000 compounds, 3.4% hits; active = well fitted inhibition curve with a large enough effect; inconclusive = small, poorly fitted or top-dose-only effect, or another doubt; inactive = no such curve, though single readings can be large or run the other way; note: potency is the fitted concentration of half-maximal effect; % is set by controls: 0 for no effect and ±100 for the full control effect
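Luciferase read-out (15 sec integration) after a 15 min room-temperature substrate step quantifies HCVcc-Cre infection. Cells, 1,000 per well, had compound added 4 h post-plating, then virus at ~0.5 moi, and were cultured 44 h.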
MARV entry inh: qHTS for inhibitors of binding or entry into cells for Marburg Virus. 300,000 compounds, 1.8% hits. Potency, µM (titrated, usually from 37.8 µM), without a hit: top-dose activity change, negative = inhibition, actives largely listed as inhibitors. Marburg virus pseudotyped entry inhibition, cell reporter. AID 540276, 2011; calls by dose curve; tested in HEK293 cells; note: potency is the fitted concentration of half-maximal effect; % is set by controls: 0 for no effect and ±100 for the full control effect
LASV entry inh: qHTS for Inhibitors of binding or entry into cells for Lassa Virus; 300,000 compounds, 1.2% hits; Lassa virus pseudotype entry inhibition, cell reporter; AID 540256, 2011; Potency, µM (doses to about 37.9 µM), inactives show at the top dose activity change, negative = inhibition, most hits filed as inhibitors; calls by dose curve; tested in HEK293 cells; note: potency is the fitted concentration of half-maximal effect; % is set by controls: 0 for no effect and ±100 for the full control effect; nearly all actives have a fitted effect of over 50% in size
Cycloheximide cs: Cycloheximide Counterscreen for Small Molecule Inhibitors of Shiga Toxin. cell reporter, cycloheximide protein synthesis inhibition counterscreen. max response, %. 300,000 compounds, 12% hits. AID 2314, 2010; in the data active = max response mostly above about 13%, no sharp cut-off; inactive = mostly below about 14%; note: read at 38.3 µM for the half of the compounds with a filed dose; 0% is about no effect
Active calls of the source: *; [ ] = dose if it differs, or a comment.

For Cc1ccc(-c2csc(NC(=O)c3ccc4c(=O)n5c(nc4c3)CCCCC5)n2)cc1 the results were Shiga toxin inh -11, FMDV inh 7.9µM*, HCV inhibitor inconclusive, MARV entry inh inconclusive, LASV entry inh inconclusive and Cycloheximide cs -3.
Screening COc1cc(NC(=O)c2cc(C(C)C)on2)c(OC)cc1Cl returned Shiga toxin inh 32, FMDV inh -8%, HCV inhibitor 11µM*, MARV entry inh 15µM*, LASV entry inh inconclusive and Cycloheximide cs 13*.
Screening c1ccc(C[C@H]2CN=C(Nc3ccccc3)N2CC2CCC2)cc1 returned FMDV inh -21% and HCV inhibitor -19%.
Cc1onc(-c2ccccc2Cl)c1C(=O)N(Cc1nc(-c2ccccc2)no1)C1CCCCC1 was read as Shiga toxin inh 11, FMDV inh -4%, HCV inhibitor 11µM*, MARV entry inh inconclusive, LASV entry inh inconclusive and Cycloheximide cs 5.
`COc1ccc(-c2cc(C3CCN(CC(O)C(F)(F)F)CC3)[nH]n2)cc1` (centres undefined) gave Shiga toxin inh -7, FMDV inh -1%, HCV inhibitor -13% and Cycloheximide cs -3.
O=C(N/N=C/c1cccs1)c1c[nH]c2ccccc12 was read as Shiga toxin inh 81*, FMDV inh 42%, HCV inhibitor 13%, MARV entry inh inconclusive, LASV entry inh 28% and Cycloheximide cs 62*.
`CCCOc1ccc(C(=O)CCN2CCCCC2)cc1` gave Shiga toxin inh -11, FMDV inh -23%, HCV inhibitor -9%, MARV entry inh inconclusive, LASV entry inh inconclusive and Cycloheximide cs 5.
`Cc1ccc2nc(NCCCN3CCOCC3)c(C=NCCCN3CCOCC3)c(=O)n2c1` gave Shiga toxin inh 25, FMDV inh 29%, HCV inhibitor 10%, MARV entry inh 0%, LASV entry inh 12% and Cycloheximide cs 9.9*.
CCC/C(C)=C/c1ccc(CC)cn1 was read as Shiga toxin inh -15, FMDV inh 26%, HCV inhibitor 3%, MARV entry inh 0%[46.1 µM], LASV entry inh 21% and Cycloheximide cs 1.
O=C(O)CCN1C(=O)c2ccc(NC(=O)C(c3ccccc3)c3ccccc3)cc2C1=O was read as Shiga toxin inh -8, FMDV inh -1%, HCV inhibitor 15% and Cycloheximide cs 2.
`O=c1c2c(nc3cc(-c4ccccc4Cl)[nH]n13)CCS2` gave Shiga toxin inh 78*, FMDV inh -10%, HCV inhibitor 6%, MARV entry inh inconclusive, LASV entry inh -26%[46.1 µM] and Cycloheximide cs 38*.
`COc1ccc(C(=O)Nc2ccccc2C(=O)NCCN2CCOCC2)cc1OC` gave Shiga toxin inh -9, FMDV inh -17%, HCV inhibitor 1% and Cycloheximide cs -3.
COc1ccc(CCNC(=O)c2cc3c(=O)n4cccc(C)c4nc3n(Cc3ccco3)c2=N)cc1OC was read as Shiga toxin inh 11, FMDV inh inconclusive, HCV inhibitor 11µM*, MARV entry inh inconclusive, LASV entry inh 6% and Cycloheximide cs 14.
Screening COc1ccc(/C(C)=N/NC(=O)c2ccccc2N)cc1 returned Shiga toxin inh 78*, FMDV inh 30%, HCV inhibitor 15%, MARV entry inh inconclusive, LASV entry inh 3%[46.1 µM] and Cycloheximide cs 34*.
Screening CCc1nc2ccc(C(=O)Nc3cccc(C(C)=O)c3)cc2nc1CC returned Shiga toxin inh 20, FMDV inh inconclusive, HCV inhibitor inconclusive, MARV entry inh -9%, LASV entry inh -4% and Cycloheximide cs 11.
Screening COc1ccc(C2c3c(oc4ccccc4c3=O)C(=O)N2c2nc(C)c(C)s2)cc1 (centres undefined) returned FMDV inh 2%, MARV entry inh 1%[46.1 µM] and LASV entry inh 0%[46.1 µM].
For Cc1ccc(CCNC(=O)CCn2c(=O)c3cccn3c3ccc(F)cc32)cc1 the results were Shiga toxin inh -3, FMDV inh 7%, HCV inhibitor inconclusive, MARV entry inh inconclusive, LASV entry inh -29%[46.1 µM] and Cycloheximide cs -2.
`C/C(CC1CC(C)OC1=O)=N\NC(N)=S` (centres undefined) gave Shiga toxin inh -7, FMDV inh 7%, HCV inhibitor 4% and Cycloheximide cs -1.
For O=C1CC2(CCN(C(=O)c3cccc(Br)c3)CC2)Oc2ccccc21 the results were FMDV inh inconclusive, HCV inhibitor 9%, MARV entry inh inconclusive and LASV entry inh 0%.
O=C(CSCc1c(Cl)cccc1Cl)Nc1ccccc1-c1ccccc1 was read as Shiga toxin inh -8, FMDV inh -19%, HCV inhibitor inconclusive, MARV entry inh inconclusive, LASV entry inh inconclusive and Cycloheximide cs -4.
Screening NC(=O)c1nsc(C(=O)N(c2ccc(Cl)cc2)C(C(=O)NCC2CCCO2)c2cccs2)c1N (centres undefined) returned Shiga toxin inh 21, FMDV inh -27%, HCV inhibitor 5%, MARV entry inh inconclusive, LASV entry inh inconclusive and Cycloheximide cs -1.
For Cc1cc2ccccn2c1C(=O)Nc1cccc(Cl)c1 the results were Shiga toxin inh 75*, FMDV inh 41%, HCV inhibitor inconclusive, MARV entry inh inconclusive, LASV entry inh 6% and Cycloheximide cs 53*.
`Clc1ccc(Cl)c2sc(N3CCOCC3)nc12` gave FMDV inh 35%, HCV inhibitor 13µM*, MARV entry inh -2%[46.1 µM] and LASV entry inh inconclusive.
For N/C(=N\OC(=O)COc1ccc(Br)cc1Cl)c1cccnc1 the results were Shiga toxin inh 93*, FMDV inh 18%, HCV inhibitor -12%, MARV entry inh inconclusive, LASV entry inh inconclusive and Cycloheximide cs 45*.
Screening O=C(c1csc(Nc2ccccc2Cl)n1)N1CCCC1 returned Shiga toxin inh 108*, FMDV inh 46%, HCV inhibitor -1%, MARV entry inh inconclusive, LASV entry inh -6% and Cycloheximide cs 53*.
Cc1ccc(CSCC(=O)N2CCOCC2)cc1 was read as Shiga toxin inh 34, FMDV inh 24%, HCV inhibitor 2%, MARV entry inh inconclusive, LASV entry inh 18% and Cycloheximide cs 20*.
Screening CCCOc1cccc(C2/C(=C(/O)c3ccccc3)C(=O)C(=O)N2CCN(C)C)c1 (centres undefined) returned Shiga toxin inh -13, FMDV inh -4%, HCV inhibitor 5%, MARV entry inh inconclusive, LASV entry inh inconclusive and Cycloheximide cs -5.
O=C(NCc1ccco1)c1ccc2c(=O)n(-c3ccccc3)c(=O)n(Cc3cccc(F)c3)c2c1 was read as Shiga toxin inh 11, HCV inhibitor -10%[8.37 µM], MARV entry inh 33%, LASV entry inh 7% and Cycloheximide cs 5.
`Cc1ccc(Nc2ncc3c(n2)CC(C)(C)CC3=O)cc1` gave Shiga toxin inh 118*, FMDV inh 30%, HCV inhibitor -5% and Cycloheximide cs 34*.
Screening Brc1ccc2oc(-c3ccn[nH]3)cc2c1 returned Shiga toxin inh 119*, FMDV inh 26%, HCV inhibitor -11%, MARV entry inh -16%[46.1 µM], LASV entry inh inconclusive and Cycloheximide cs 70*.
`CCN1CCN(C(=O)c2ccc(Sc3ccccc3Cl)c([N+](=O)[O-])c2)CC1` gave Shiga toxin inh -13, FMDV inh -16%, HCV inhibitor -12%, MARV entry inh inconclusive, LASV entry inh -10% and Cycloheximide cs -6.
